The text below walks through data of PubChem BioAssay (NCATS).

Each structure is given as a SMILES string. Results filed as inconclusive are left out. Unmarked numbers belong to inactive results. Active and inactive are the calls of the source. Calls come from the whole dose curve; as a rule, active = well fitted inhibition curve with a large enough effect; inconclusive = small, poorly fitted or top-dose-only effect; inactive = no such curve, though single readings can be large or run the other way.
% is set by controls: 0 for no effect and ±100 for the full control effect; potency is the fitted concentration of half-maximal effect.

Chain of Cytochrome P450 2D6 (Homo sapiens) (P10635 whole entry, looked up): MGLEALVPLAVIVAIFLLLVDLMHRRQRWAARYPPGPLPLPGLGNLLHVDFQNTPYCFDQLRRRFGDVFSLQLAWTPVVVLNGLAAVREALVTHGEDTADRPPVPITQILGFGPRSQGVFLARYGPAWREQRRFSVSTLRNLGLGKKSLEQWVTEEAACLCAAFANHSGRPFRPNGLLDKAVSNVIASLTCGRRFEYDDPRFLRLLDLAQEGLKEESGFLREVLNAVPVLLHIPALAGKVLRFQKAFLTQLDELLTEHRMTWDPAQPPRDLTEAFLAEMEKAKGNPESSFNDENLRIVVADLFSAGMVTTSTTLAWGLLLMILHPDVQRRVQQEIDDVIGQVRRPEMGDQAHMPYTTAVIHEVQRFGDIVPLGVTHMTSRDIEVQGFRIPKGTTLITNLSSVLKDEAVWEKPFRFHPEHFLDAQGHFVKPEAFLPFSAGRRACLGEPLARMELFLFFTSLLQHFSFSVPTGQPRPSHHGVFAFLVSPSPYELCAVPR

This test deals with Cytochrome P450 2D6 (Homo sapiens) (UniProt P10635). Briefly: qHTS Assay for Inhibitors and Substrates of Cytochrome P450 2D6 (AID 891).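 For activity change, negative = inhibition: luciferin methyl ether substrate demethylated by CYP2D6 with NADPH regeneration.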 Note: nearly all actives have a fitted effect of over 60% in size. Conditions: recombinant CYP2D6, luciferin-ME EGE luminescence; series mostly up to 57.1 µM; activity change, negative = inhibition: at the top concentration. A digest of the protocol:
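Human CYP2D6 (5 nM) with 30 uM Luciferin-ME EGE (at Km) in 100 mM KPO4, compound preincubated 10 min, then NADPH regeneration system for 60 min at room temperature. Luciferin read by luminescence; normalized to 1.43 uM quinidine.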
`CC(C)(C)c1ccc(OC(=O)Nc2ccc(O)c(C(=O)O)c2)cc1`: the activity change, negative = inhibition is 22.6% [at 11.4 µM].

Regarding `CC(C)CCC[C@@H](C)[C@@H]1CC[C@@H]2[C@H]3CC[C@H]4C[C@@H](N)CC[C@@]4(C)[C@@H]3CC[C@]21C`, the activity change, negative = inhibition is 11% [at 11.4 µM].

With `O[C@@H]1[C@@H]2c3cc4c(cc3CN3CCC(=C[C@@H]1O)[C@H]23)OCO4`, the Potency was 3980 nM (active).

Turning to `O=C(C[n+]1ccc2ccccc2c1)c1ccc2ccc3ccccc3c2c1`, the Potency is 794 nM (active).

Regarding `O=C1OC(=O)[C@@H]2[C@@H]1[C@@H]1CC[C@H]2O1`, the “activity change, negative = inhibition” value was 26.9%.

For `Clc1ccc(C(c2ccc(Cl)cc2)n2cc[n+](C[C@@H](OCc3ccc(Cl)cc3Cl)c3ccc(Cl)cc3Cl)c2)cc1`, the Potency is 39.8 nM (active).

Take `c1ccc2c(c1)-c1ccccc1C2N1CC2CCC(CC2)C1`: the Potency was 3980 nM (active).

Regarding `O[Si@](CCCN1CCCCC1)(c1ccc(F)cc1)C1CCCCC1`, the Potency was 501 nM (active).

In the case of `C[C@@H](COc1ccccc1)N(CCCl)Cc1ccccc1`, the Potency is 1580 nM (active).

With `CCN1CCC[C@@H](OC(=O)C(c2ccccc2)c2ccccc2)C1`, the Potency was 1580 nM (active).

On to `CN1[C@H](CC(=O)c2ccccc2)CCC[C@H]1C[C@@H](O)c1ccccc1`, for which the Potency was 10 nM (active).

For `O[C@@H](c1cc(-c2ccccc2)nc2c1ccc1ccccc12)[C@@H]1CCCCN1`, the Potency was 3160 nM (active).

With `CCC1=C(C[C@H]2NCCc3ccccc32)C[C@@H]2c3cc(OC)c(OC)cc3CCN2C1`, the Potency was 2510 nM (active).

Take `N#CC(=C(/N)Sc1ccccc1N)/C(C#N)=C(/N)Sc1ccccc1N`: the Potency was 20 nM (active).

As to `COC(=O)[C@H]1[C@@H](c2ccccc2)[C@@]2(c3ccccc3)Oc3ccccc3[C@@]1(O)[C@@H]2O`, the activity change, negative = inhibition is 40.2% [at 11.4 µM].
